Activation data for 70 compounds are collected here from PubChem BioAssay AID504700 (The Scripps Research Institute Molecular Screening Center, 2011).

Among all 340,000 compounds or so, about 270 (0.079%) were called active.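 How the source made its calls: active means activation above a cutoff set at the mean over all compounds plus 3 SD (cut at about 18% in these data); inactive means the rest.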 The full list was thinned out, with actives kept by preference.

This assay deals with cAMP-dependent protein kinase catalytic subunit beta (Homo sapiens) + cAMP-dependent protein kinase type II-beta regulatory subunit (Homo sapiens) (UniProt P22694+P31323). As to the kind of experiment: compounds dissociating PKAc from R2B subunit – biochemical, fluorescence polarization, Cy5-IP20, human, primary screen (AID 504700).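 Further: higher means more holoenzyme dissociation and a rise in polarization.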 The following applies: PKA-R2B holoenzyme dissociation, at 11.4 µM, active compounds read high, 0% DMSO only, 100% 113 µM cGMP, R2B truncated from residue 108, S112A mutant.
cAMP-dependent protein kinase catalytic subunit beta (Homo sapiens) + cAMP-dependent protein kinase type II-beta regulatory subunit (Homo sapiens), sequence (P31323 whole entry, looked up, other chains not shown, the tested form may be a part): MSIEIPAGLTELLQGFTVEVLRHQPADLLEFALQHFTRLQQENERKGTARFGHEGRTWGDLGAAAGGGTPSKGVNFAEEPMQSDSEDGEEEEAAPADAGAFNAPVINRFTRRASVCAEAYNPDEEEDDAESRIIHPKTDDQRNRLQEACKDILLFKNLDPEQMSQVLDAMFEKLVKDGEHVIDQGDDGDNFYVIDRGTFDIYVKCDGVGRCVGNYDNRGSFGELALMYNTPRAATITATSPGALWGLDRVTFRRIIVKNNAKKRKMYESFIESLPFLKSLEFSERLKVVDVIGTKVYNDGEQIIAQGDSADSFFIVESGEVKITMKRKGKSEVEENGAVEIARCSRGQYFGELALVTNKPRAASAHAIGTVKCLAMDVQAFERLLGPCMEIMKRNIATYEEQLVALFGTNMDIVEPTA
Turning to `CSc1ncnc2c1ncn2CCCNCc1cccs1`, the activation was 2.56% (inactive).

`CC1(C2CC2)NC(=O)N(CC(=O)N2CCN(c3ccccc3F)CC2)C1=O` (stereo not given): the activation is 1.69% (inactive).

In the case of `O=C(C[C@H]1C[C@@H]2c3cc(NC(=O)C4CCC4)ccc3O[C@@H]2[C@H](CO)O1)NC1CCCCC1`, the activation was -4.88% (inactive).

With `COc1ccc(CN2C(=O)C(CC(=O)NCc3cccc4ccccc34)CC(C(=O)N3CCOCC3)=C2C)cc1` (stereo not given), the activation is 2.78% (inactive).

For the compound `CC(=O)Nc1ccc2nc(NC(=O)CS(=O)(=O)c3ccc(F)cc3)sc2c1`, the activation is -8.48% (inactive).

As to `CC(OC(=O)c1cccc(S(=O)(=O)N2CCOCC2)c1)C(=O)NCC1CCCCC1` (stereo not given), the activation was 12.7% (inactive).

On to `COc1cc(C(=O)N2CCOC23CCN(Cc2ccccc2)CC3)cc(OC)c1OC`, for which the activation is 5.01% (inactive).

As for `NC(=O)C1CCN(C(=O)c2ccc(C(F)(F)F)cc2)CC1`, the activation was -0.72% (inactive).

For the compound `CC1(C)CC(=O)C=C(c2ccccc2CO)C1=O`, the activation was -3.08% (inactive).

As to `Cc1noc(C)c1NC(=O)N(C)C[C@@H]1Oc2cc(Br)ccc2S(=O)(=O)N([C@@H](C)CO)C[C@H]1C`, the activation was -6.5% (inactive).

`C[C@@H]1CN([C@H](C)CO)C(=O)CCCn2nncc2CO[C@@H]1CN(C)S(=O)(=O)c1cccc(C#N)c1`: the activation was 5.67% (inactive).

For the compound `COc1ccc(-c2ccc3[nH]c4c(c3c2)CCN2C[C@H]3[C@H](C)ON(C)[C@H]3C[C@@H]42)cc1`, the activation was -1.96% (inactive).

For the compound `O=C1NC(Cc2ccccc2)c2nc3ccc(Br)cc3c(=O)n2-c2cc3ccccc3cc21` (stereo not given), the activation is -6.52% (inactive).

Turning to `CNS(=O)(=O)c1ccc2c(c1)[nH]c(=S)n2C`, the activation is 9.72% (inactive).

In the case of `COC(=O)c1ccccc1N=NNc1ccc([N+](=O)[O-])cc1`, the activation is 7.66% (inactive).

Consider `Cc1ccc(S(=O)(=O)N2CCCCC2)cc1NC(=O)CCNC(=O)c1ccccc1Cl`, for which the activation was 16.1% (inactive).

In the case of `O=C1[C@H]2[C@@H](c3ccc(C(F)(F)F)cc3)N[C@]3(CCCN(Cc4ccc(Cl)cc4)C3=O)[C@H]2C(=O)N1Cc1ccccc1`, the activation was -7.06% (inactive).

With `Cc1ccc(C(=O)N[C@H](C(=O)N2CCN(c3ncccn3)CC2)C(C)C)cc1`, the activation is -3.29% (inactive).

`O=c1[nH]c2ccccc2n1C1CCN(CCOc2ccccc2)CC1`: the activation is -11% (inactive).

On to `O=C(NCCS(=O)(=O)N1CCN(c2ccccc2)CC1)c1cc(=O)c2ccccc2o1`, for which the activation is -13.1% (inactive).

On to `CC1=C(C(=O)N2CCOCC2)CC(CC(=O)NCC2CCCCC2)C(=O)N1Cc1ccc(F)cc1` (stereo not given), for which the activation was -0.55% (inactive).

`O=S(=O)(NCCc1ccncc1)c1ccccc1`: the activation is -6.62% (inactive).

With `COc1ncnc2c1ncn2CCCNCCN1CCOCC1`, the activation was 4.38% (inactive).

Consider `O=C(N=C1SC2CS(=O)(=O)CC2N1Cc1ccccc1)c1ccccc1` (stereo not given), for which the activation was 1.79% (inactive).

Consider `COc1ccc(-n2c(-c3ccc(Cl)cc3)n[nH]c2=S)c(OC)c1`, for which the activation is 13% (inactive).

Take `COc1ccc(C/C(C)=N/NC(=O)c2cc(C)oc2C)cc1`: the activation was -9.63% (inactive).

`Cc1nn(Cc2ccccc2)c(C)c1C(=O)NCCN1C(=O)S/C(=C\c2ccc(F)cc2)C1=O`: the activation was -11.8% (inactive).

In the case of `Cc1ccc([C@H]2N[C@]3(CCCN(CC4CCCCC4)C3=O)[C@H]3C(=O)N(Cc4ccccc4)C(=O)[C@@H]23)cc1`, the activation was -3.62% (inactive).

As to `COc1ccccc1C1SCCN1C(=O)c1ccc([N+](=O)[O-])cc1` (stereo not given), the activation was 0.16% (inactive).

Turning to `Cc1c(NC(=O)COC(=O)/C=C/c2cccc(F)c2)c(=O)n(-c2ccccc2)n1C`, the activation is -14.1% (inactive).

Turning to `COc1ccc(NC(=O)N(C)C[C@H]2Oc3ncc(C#C[C@@H](C)O)cc3C(=O)N([C@H](C)CO)C[C@H]2C)cc1`, the activation is 2.12% (inactive).

With `O=C(CNC(=O)c1ccccc1)NCC(=O)OCc1ccc(Cl)cc1`, the activation is -2.62% (inactive).

On to `CCCCN1C(=O)C(CC(=O)NCc2cccs2)CC(C(=O)N2CCOCC2)=C1C` (stereo not given), for which the activation is 3.17% (inactive).

On to `COc1ccc(C(=O)NCC2CCCO2)cc1S(=O)(=O)NCc1ccc(Cl)cc1` (stereo not given), for which the activation is -8.65% (inactive).

`C[C@H]1CN([C@@H](C)CO)C(=O)c2cc(Br)cnc2O[C@H]1CN(C)S(=O)(=O)c1cccs1`: the activation was -1.49% (inactive).

As to `O=C(c1cccs1)N1C[C@H](n2cc(C3CC3)nn2)[C@@H](O)C[C@@H]1c1ccccc1`, the activation was 5.94% (inactive).

Regarding `Cc1ccc(-c2ccc(CN3C(C)C(=O)N(Cc4cn(CCC5OCCCO5)nn4)CCS3(=O)=O)cc2)cc1` (stereo not given), the activation is -0.73% (inactive).

Regarding `COC(=O)C(Cc1c[nH]c2ccccc12)NC(=O)CCNC(=O)c1ccco1` (stereo not given), the activation was 7.88% (inactive).

For `Cc1cc(C)c2cc(C#N)c(N3CCNCC3)nc2c1`, the activation is 5.23% (inactive).

For `CNC(=O)C[C@H]1C(=O)N(Cc2ccccc2)C[C@@H]1CSC`, the activation was -9.1% (inactive).

On to `C/C(COc1ccccc1)=N\NC(=O)c1nnn(-c2nonc2N)c1-c1ccc(C)cc1`, for which the activation is -17.1% (inactive).

For `C[C@H](CO)N1C[C@H](C)[C@@H](CN(C)S(=O)(=O)c2ccc(F)cc2)OCc2cnnn2CCCC1=O`, the activation is -2.57% (inactive).

On to `COc1ccc(OC)c(NC(=O)C2CCCN2S(=O)(=O)c2ccc3c(c2)CC(C)N3C(C)=O)c1` (stereo not given), for which the activation was -3.21% (inactive).

Consider `Cc1csc(=O)n1CCC(=O)OCC(=O)Nc1ccc(N2CCOCC2)cc1`, for which the activation is -13.7% (inactive).

Regarding `Cc1ccccc1NC(=O)Cc1nc(COC(=O)C(C)(C)Oc2ccc(Cl)cc2)cs1`, the activation is 3.15% (inactive).

`COc1ccccc1-n1c(SCC(=O)Nc2ccc(Cl)cc2)nc(O)c(Cc2ccccc2)c1=O`: the activation was 0.18% (inactive).

In the case of `CSc1ncnc2c1ncn2CCCNCC(C)c1ccccc1` (stereo not given), the activation was -3.46% (inactive).

With `O=S1(=O)CCN(Cc2ccccc2)CC1`, the activation was -1.42% (inactive).

`C[C@H]1Cn2cnc(C(=O)N[C@H](C)c3ccccc3)c2C(=O)N1`: the activation is 1.6% (inactive).

Regarding `COc1cc2nnn(-c3ccncc3)c2cc1OC`, the activation is 5.36% (inactive).

Consider `O=C(OCc1cn([C@@H]2C[C@H](c3ccc(Cl)cc3)N(Cc3cccs3)C[C@H]2O)nn1)c1ccccc1`, for which the activation was -14.6% (inactive).

In the case of `CC(=O)Nc1c(-c2ccc(C)cc2)nc2ccc(Cl)cn12`, the activation was -8.99% (inactive).

In the case of `O=C(O)C1CCCN1c1nc(Cl)ccc1[N+](=O)[O-]` (stereo not given), the activation was 5.76% (inactive).

With `CCCCCCNC(=O)O[C@H]1CN(C(=O)OC(C)C)N(C(=O)OC(C)C)[C@@H]2CN(S(=O)(=O)c3ccc(C)cc3)C[C@]12O`, the activation was -13.6% (inactive).

As to `COc1ccc(NC2CCCN(C(=O)c3ccccc3-c3ncc[nH]3)C2)cc1` (stereo not given), the activation was -6.86% (inactive).

Take `CC1CCN(c2ccc3c(c2)S(=O)(=O)c2cc(C(=O)O)ccc2C3=O)CC1`: the activation was -8.29% (inactive).

`Cc1cc(/C=C2/SC(=O)N(CC(=O)N3CCCC3)C2=O)c(C)n1C`: the activation was 2.6% (inactive).

Take `CC(C)(C)c1ccc(C(=O)N2CCC(C(=O)N3CCCCC3)CC2)cc1`: the activation was 19.2% (active).

Turning to `N#Cc1ccccc1CN1C(=O)S/C(=C/c2cccn2-c2cccc(C(=O)O)c2)C1=O`, the activation is 24.5% (active).

As for `C=CCOc1ccccc1CNn1c(C)n[nH]c1=S`, the activation was 10.7% (inactive).

Take `O=C(OCc1cn([C@H]2C[C@H](c3ccccc3)N(C(=O)c3cccs3)C[C@@H]2O)nn1)c1ccccc1`: the activation was 4.15% (inactive).

For `CSC1=NN(c2ccccc2)CN(c2ccccc2)N1C`, the activation is 9.82% (inactive).

For `Cc1sc2ncnc(SCC(=O)NC3CCS(=O)(=O)C3)c2c1C` (stereo not given), the activation was -9.19% (inactive).

As for `COCC1CCCCN1C(=O)c1cc(COc2ccc(C)c(C)c2)on1` (stereo not given), the activation was -6.78% (inactive).

As to `c1ccc(CNCc2ccc(CNCc3ccccc3)cc2)cc1`, the activation was -1.27% (inactive).

On to `CC(=O)NC(Cc1ccc(F)c(F)c1)C(=O)NC1CCN(C(=O)c2ccc(C)cc2)CC1` (stereo not given), for which the activation was -1.79% (inactive).

As for `C[C@@H]1CN([C@H](C)CO)S(=O)(=O)c2ccc(C#C[C@@H](C)O)cc2O[C@@H]1CN(C)Cc1ccc(-c2ccccc2)cc1`, the activation is -12.3% (inactive).

Regarding `O=C(COC(=O)Cc1ccc(Cl)cc1Cl)NCc1ccco1`, the activation is -1.41% (inactive).

As to `C[C@H]1CN([C@@H](C)CO)C(=O)c2cc(-c3cccc(F)c3)cnc2O[C@@H]1CN(C)S(C)(=O)=O`, the activation is 4.49% (inactive).

Take `O=C(CN(C(=O)CCC(=O)Nc1nccs1)c1ccc(F)cc1)NCc1ccc2c(c1)OCO2`: the activation is 18.4% (active).
